The list is not random: actives were taken first. Their share in the collection is about 4.1%.
ssDAF12 agonist = activates DAF-12 receptor from parasite S. stercoralis | HEK293 ssDAF-12/GRIP1 lit1-tk-luc reporter, luminescence; % of 3 µM dafachronic acid response | activation, % at 6.8 µM | 370,000 compounds, 1% hits | AID 652126;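 active means activation above the mean over all tested compounds plus 3 SD, cut at about 0.9% in these data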;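 further: 0% = DMSO-only wells and 100% = 3 µM delta7-dafachronic acid wells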
hcDAF12 agonist = activates DAF-12 receptor from parasite H. contortus | HEK293 hcDAF-12 lit1-tk-luc reporter, luminescence; 0% DMSO, 100% Δ7-dafachronic acid | activation, % at 6.8 µM | 370,000 compounds, 1.4% hits | AID 652067;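 active means activation above the mean of all tested compounds plus 3 SD, cut at about 5.5% in these data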;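 further: 100% = response to 3 µM Δ7-dafachronic acid high control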
DAX1 inh-1 = NR0B1 (DAX1) inhibition; AID 504766; P51843; 340,000 compounds, 0.99% hits; inhibition, % at 6.75 µM; HEK293 Gal4-DAX1 luciferase reporter, luminescence;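 active means inhibition above the mean over all tested compounds plus 3 SD, cut at about 4.2% in these data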;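 further: 0% = DAX1-transfected cells with DMSO and 100% = empty-vector control cells with DMSO; inhibition shows as a rise in luminescence from relieved DAX1 repression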
Target sequence (P51843 207-470 limits assumed): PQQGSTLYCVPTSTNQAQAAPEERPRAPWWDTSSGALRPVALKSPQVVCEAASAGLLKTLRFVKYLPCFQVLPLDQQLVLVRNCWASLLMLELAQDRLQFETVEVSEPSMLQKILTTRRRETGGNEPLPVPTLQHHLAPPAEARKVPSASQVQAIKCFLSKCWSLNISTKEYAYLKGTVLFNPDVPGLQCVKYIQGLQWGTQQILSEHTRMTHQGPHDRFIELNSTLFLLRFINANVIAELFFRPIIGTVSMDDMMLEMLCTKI
hgDAF-12 ag = agonists of H. glycines DAF-12 nuclear receptor | activation, % at 6.8 µM | HEK293 GAL4-hgDAF12 UAS-luciferase reporter, agonist luminescence; normalized to butyrate control | 370,000 compounds, 1.8% hits;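 active means activation above a cutoff set at the mean of all screened compounds plus 3 SD, cut at about 10% in these data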;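 further: 0% = DMSO wells and 100% = sodium butyrate wells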
DAX1 inh-2 = inhibitors of DAX1 repression of SF-1 activated StAR promoter; 370,000 compounds, 1.1% hits; HEK293T StAR-luciferase reporter, SF-1/DAX-1 repression relief; inhibition, % at 6.8 µM;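 active means inhibition above the mean over all tested compounds plus 3 SD, cut at about 3.6% in these data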;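 further: 0% = DAX-1 cells with DMSO and 100% = cells lacking DAX-1 with DMSO; higher inhibition means more luminescence from relief of DAX-1 repression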
* marks the source's active call; other numbers are inactive results; · = not tested or not shown; ! = not confirmed by another sample.

SMILES	ssDAF12 agonist	hcDAF12 agonist	DAX1 inh-1	hgDAF-12 ag	DAX1 inh-2
CC1CCC(NC(=O)c2ccc(S(C)(=O)=O)cc2)CC1 (stereo not given)	6.4*	0	0	3	1
O=C(O)c1ccccc1SCC(=O)N1CCc2ccccc21	7.6*	2	-1	3	1
O=C(Nc1nc2ccc(Cl)cc2s1)C1CCCO1 (stereo not given)	0	1	2	8	1
CC(=O)Nc1nc(C)c(-c2csc(Nc3ccccn3)n2)s1	-1	3	3	10*!	1
Cn1c(COc2ccccc2Br)nc2ccccc21	1	4	6.0*	10	2
CCOC(=O)c1sc(NC(=O)c2ccc3nc[nH]c3c2)nc1C	0	0	0	4	0
O=C(NCCN1CCOCC1)/C(=C/c1ccccc1)NC(=O)c1ccccc1	-1	-2	0	5	0
COC(=O)C1=C(C)N(Cc2ccccc2C(F)(F)F)C(=NCc2ccccc2C(F)(F)F)NC1c1cccc(C(F)(F)F)c1 (stereo not given)	-1	2	·	1	0
COc1ccc(-c2nc(NC(=O)Cn3c(=O)oc4ccccc43)sc2C)cc1	0	3	4.7*	2	0
CC(C(=O)Nc1ccc2c(c1)OCCO2)n1nnc(-c2ccccc2)n1 (stereo not given)	-1	-1	-1	1	-1
Cc1cccc(CCNc2nc3ccc(C)cc3n3cnnc23)c1	-2	0	5.0*	1	0
O=S1(=O)N=C(Nc2nc3c(s2)CCCC3)c2ccccc21	0	5	1	11*	3
CCOC(=O)N1CCN(C(=O)C2CC(c3ccccc3OC)=NO2)CC1 (stereo not given)	-1	3	-1	2	0
CCOC(=O)[C@@]12CCCC3=C1N(CCC3)C(=O)[C@H]2CC(=O)N1CCCC1	-2	-3	·	-2	-1
CCC(=O)NNc1nc2c(F)cc(F)cc2s1	1.1*	1	3	5	0
COC(=O)c1c(N=CN(C)C)c(C#N)c2n1CCCC2	-1	-1	6.0*	-2	-1
CSCCCNc1nc(C)nc2c1nnn2Cc1ccccc1	-2	-1	·	0	-1
O=C(Nc1ccc(Br)c(Cl)c1)c1ccco1	0	4	4	11*	1
C[C@@H]1ON(C)[C@H]2C[C@H]3c4[nH]c5c(-c6ccccc6F)cccc5c4CCN3C(=O)[C@@H]12	-1	-2	·	2	0
O=C(COC(=O)COc1ccccc1[N+](=O)[O-])Nc1ccc2c(c1)OCO2	-1	1	-1	-2	0
O=S(=O)(CC1NCCc2ccccc21)NCc1ccc(F)cc1 (stereo not given)	0	-2	·	0	-1
Brc1ccccc1OCCCn1cnc2ccccc21	0	5	3	11*	2
CSc1ccccc1OCc1cc(C(=O)NC(C)c2cnn(C)c2)no1 (stereo not given)	-1	2	1	2	0
CN=C1S/C(=C/c2cn(CC(=O)OC)c3ccccc23)C(=O)N1C	1.7*	3	2	2	-1
Cn1nc(-c2ccc(S(N)(=O)=O)s2)cc1C(F)(F)F	-2	0	1	2	0
SMILES	ssDAF12 agonist	hcDAF12 agonist	DAX1 inh-1	hgDAF-12 ag	DAX1 inh-2
CC(C)c1ccc(NC(=O)C2CCCN(S(=O)(=O)c3cnc[nH]3)C2)cc1 (stereo not given)	-1	-1	5.5*	0	0
Cc1[nH]n(-c2ccccc2)c(=O)c1N=Nc1ccccc1	1	6.0*	1	8	1
CCOC(=O)c1sc(N/N=C/c2ccccc2)nc1C	1.2*	4	2	7	3
CC(C)[C@H](NC(=O)N1CC(=O)Nc2ccccc21)C(=O)N[C@H](Cc1ccccc1)C(=O)O	-1	-2	1	-3	0
COC(=O)C1CN(Cc2ccccc2)CCS(=O)(=O)N1Cc1cn(Cc2ccccc2)nn1 (stereo not given)	-2	0	·	0	0
O=C(NNC1CC(=O)N(c2ccc(Cl)cc2)C1=O)c1ccccn1 (stereo not given)	0.9*	3	-1	10	1
Cc1nn(-c2ccc(N3CCCCC3)nn2)c(C)c1CCC(=O)Nc1ccc(F)c(F)c1	-1	6.4*	-1	6	1
C=CCN1C(=O)c2n[nH]c(COC)c2C1c1ccc(F)cc1 (stereo not given)	0	3	·	0	-1
COC(=O)[C@]12C[C@H](CC(=O)N3CCSCC3)C(=O)N(Cc3cccc4ccccc34)C1=C[C@H](COCc1ccccc1)O[C@@H]2C	-2	-3	·	-5	-1
COc1ccc(C(=O)COC(=O)c2cccnc2Cl)c(OC)c1	-1	0	2	13*	1
C=CCc1cccc(CNc2nc3ccccc3n2CCC)c1O	-1	-3	4.7*	0	-1
C[C@@H]1C[C@H]2[C@@H](C)C(=O)N3[C@H](c4ccccc4)[C@H](C)C[C@H]3[C@@H](C)C(=O)N2[C@@H]1c1ccccc1	-1	-1	·	1	0
Cc1ccc(Cn2cc(CN(C)S(=O)(=O)c3ccccc3Br)nn2)cc1	-1	-3	·	0	0
CN(/C=C/C(=C\C=[N+](C)c1ccccc1)OCCCS(=O)(=O)[O-])c1ccccc1	1	5.6*	0	-3	0
CCOC(=O)N1N=C(c2ccccc2)CC1(O)C(F)(F)F (stereo not given)	-1	2	1	10	1
CCCCN1C(=O)/C(=C2\SC(N3CCCCC3)=NC2=O)c2ccccc21	-2	3	4.3*	7	2
CC(=O)Nc1ccc(NC(=O)Oc2ccccc2)cc1	0	-1	-1	3	0
CC(C)c1[nH]nc2c1C(c1cccc(C(F)(F)F)c1)N(c1ccccc1)C2=O (stereo not given)	-2	-1	·	-7	0
Cc1cc(OCCN2CCOCC2)ccc1[N+](=O)[O-]	0	5	0	4	2
COC(CNC(=O)[C@H](Cc1c[nH]c2ccccc12)NC1(C(=O)NC2CCCCC2)CCCCC1)OC	-2	0	·	2	·
COc1ccc(CN2C(=O)[C@@](O)(c3cccn3C)c3cc(Br)ccc32)cc1	0	-3	·	-3	-2
COC(=O)C1=C(C)N(Cc2ccccc2C(F)(F)F)C(=NCc2ccccc2C(F)(F)F)NC1c1ccc(F)cc1 (stereo not given)	-1	0	·	-1	1
COc1ccc(-n2nc(C(=O)NCC(=O)N3CCCC3)c3ccccc3c2=O)cc1	-1	2	5.2*	2	0
COc1cccc(N2CCN(C(=O)c3ccc4nc(N5CCC(C)CC5)sc4c3)CC2)c1	-1	1	·	12*	1
CC(=O)N(CCCN(C)C)CCC(C)CCC=C(C)C (stereo not given)	1.1*	-1	0	-3	1
CC(=O)c1cccc(OCC(=O)N(CCC2=CCCCC2)c2c(N)n(Cc3ccccc3)c(=O)[nH]c2=O)c1	-2	1	4.3*	1	0

Screens as filed in PubChem.
